These results are taken from PubChem BioAssay (EPA / NIEHS).

The AC50 is the midpoint of the concentration-response curve, whichever way the signal moves.

SMILES strings stand for the structures. Calls of active or inactive are those of the source. How the source made its calls: active means hit-call score of the fitted dose curve at least 0.9, where 1 is the maximum; inactive means score below 0.9.

Chain of Fatty acid synthase (Homo sapiens) (P49327 whole entry, looked up): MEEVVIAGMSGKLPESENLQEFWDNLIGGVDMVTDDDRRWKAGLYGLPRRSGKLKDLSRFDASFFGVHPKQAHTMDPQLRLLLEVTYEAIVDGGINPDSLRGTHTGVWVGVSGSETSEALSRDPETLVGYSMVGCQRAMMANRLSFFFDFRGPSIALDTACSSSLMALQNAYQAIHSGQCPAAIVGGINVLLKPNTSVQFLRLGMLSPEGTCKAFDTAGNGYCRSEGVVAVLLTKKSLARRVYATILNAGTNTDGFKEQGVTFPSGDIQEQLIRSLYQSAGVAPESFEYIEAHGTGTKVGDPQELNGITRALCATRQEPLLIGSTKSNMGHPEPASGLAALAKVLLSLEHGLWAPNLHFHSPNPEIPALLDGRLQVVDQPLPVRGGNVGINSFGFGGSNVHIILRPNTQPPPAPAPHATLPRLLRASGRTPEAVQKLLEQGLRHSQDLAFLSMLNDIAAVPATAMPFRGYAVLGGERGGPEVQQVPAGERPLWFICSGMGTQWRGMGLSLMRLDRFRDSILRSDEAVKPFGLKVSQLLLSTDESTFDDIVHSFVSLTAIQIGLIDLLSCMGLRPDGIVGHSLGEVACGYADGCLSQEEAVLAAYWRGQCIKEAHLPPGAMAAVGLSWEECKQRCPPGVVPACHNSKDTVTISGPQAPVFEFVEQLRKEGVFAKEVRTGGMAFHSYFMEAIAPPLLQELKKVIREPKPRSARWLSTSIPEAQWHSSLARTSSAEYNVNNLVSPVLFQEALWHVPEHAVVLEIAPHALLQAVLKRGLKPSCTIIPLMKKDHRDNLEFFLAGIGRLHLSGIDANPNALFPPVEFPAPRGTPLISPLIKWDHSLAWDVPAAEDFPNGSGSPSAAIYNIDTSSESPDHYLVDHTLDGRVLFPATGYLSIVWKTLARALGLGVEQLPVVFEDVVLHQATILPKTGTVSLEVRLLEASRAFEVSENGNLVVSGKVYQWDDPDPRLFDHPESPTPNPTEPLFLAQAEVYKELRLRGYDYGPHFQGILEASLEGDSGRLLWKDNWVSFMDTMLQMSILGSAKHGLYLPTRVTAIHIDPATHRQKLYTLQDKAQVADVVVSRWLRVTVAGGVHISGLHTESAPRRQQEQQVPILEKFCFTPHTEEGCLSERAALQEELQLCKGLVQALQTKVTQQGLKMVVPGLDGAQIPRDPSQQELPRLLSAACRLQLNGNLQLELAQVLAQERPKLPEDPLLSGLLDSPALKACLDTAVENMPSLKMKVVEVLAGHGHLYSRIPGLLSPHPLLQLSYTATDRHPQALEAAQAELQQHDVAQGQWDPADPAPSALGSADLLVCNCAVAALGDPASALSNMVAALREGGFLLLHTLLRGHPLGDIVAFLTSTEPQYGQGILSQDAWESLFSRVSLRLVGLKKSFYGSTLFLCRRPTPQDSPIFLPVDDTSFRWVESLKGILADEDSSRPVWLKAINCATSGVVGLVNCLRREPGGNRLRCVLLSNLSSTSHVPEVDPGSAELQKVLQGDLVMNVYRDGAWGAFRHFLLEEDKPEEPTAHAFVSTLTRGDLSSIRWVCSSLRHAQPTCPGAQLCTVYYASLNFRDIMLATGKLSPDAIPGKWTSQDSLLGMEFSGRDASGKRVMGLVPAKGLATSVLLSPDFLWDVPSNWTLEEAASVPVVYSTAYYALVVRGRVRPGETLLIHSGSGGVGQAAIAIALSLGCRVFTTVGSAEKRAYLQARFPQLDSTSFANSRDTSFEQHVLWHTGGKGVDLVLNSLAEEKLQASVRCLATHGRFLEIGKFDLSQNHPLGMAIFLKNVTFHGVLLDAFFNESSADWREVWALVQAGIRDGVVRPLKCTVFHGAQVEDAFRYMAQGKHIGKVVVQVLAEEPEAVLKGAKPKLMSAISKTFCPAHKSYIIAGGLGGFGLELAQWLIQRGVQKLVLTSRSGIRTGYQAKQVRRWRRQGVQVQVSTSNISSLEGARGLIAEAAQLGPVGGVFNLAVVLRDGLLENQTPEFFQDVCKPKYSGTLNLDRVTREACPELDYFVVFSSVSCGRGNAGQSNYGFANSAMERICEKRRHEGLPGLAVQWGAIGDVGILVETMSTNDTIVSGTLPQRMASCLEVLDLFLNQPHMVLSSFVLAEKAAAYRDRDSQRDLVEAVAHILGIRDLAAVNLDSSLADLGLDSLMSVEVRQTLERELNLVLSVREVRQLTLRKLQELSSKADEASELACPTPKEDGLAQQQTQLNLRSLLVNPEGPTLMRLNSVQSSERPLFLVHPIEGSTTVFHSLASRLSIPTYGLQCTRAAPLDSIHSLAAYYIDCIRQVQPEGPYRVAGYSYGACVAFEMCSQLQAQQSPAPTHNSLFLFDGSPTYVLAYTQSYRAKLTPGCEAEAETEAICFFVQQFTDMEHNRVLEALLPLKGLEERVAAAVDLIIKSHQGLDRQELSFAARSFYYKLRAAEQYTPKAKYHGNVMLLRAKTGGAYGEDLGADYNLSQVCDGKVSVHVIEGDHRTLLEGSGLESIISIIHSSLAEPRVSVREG

Read-out in the first test: Fatty acid synthase (Homo sapiens) (UniProt P49327)
Briefly: LTEA_HepaRG_FASN: Life Technologies and Expression Analysis (LTEA) Assay for Fatty Acid Synthase (FASN) using HepaRG (AID 2283448).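 On AC50: differentiated human HepaRG liver cells in serum-free induction medium.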 The note with it: mRNA level, 48 h; actives raise or lower the signal. The gist of the method: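 Differentiated HepaRG cells in serum-free induction medium exposed 48 h in duplicate to eight half-log concentrations, top 100 uM, 0.5% DMSO. FASN mRNA by qRT-PCR normalised to ACTB, GAPDH, POLR2A; bidirectional fit versus DMSO.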
As for `CO/N=C(/C1=NOCCO1)c1ccccc1Oc1ncnc(Oc2ccccc2Cl)c1F`, the AC50 was 62.7 µM (active). Regarding `CCCCOCN(C(=O)CCl)c1c(CC)cccc1CC`, the result was inactive.

Consider `CS(=O)(=O)c1ccc(C(=O)C2C(=O)CCCC2=O)c([N+](=O)[O-])c1`, for which the outcome was inactive. On to `O=c1n(Cl)c(=O)n(Cl)c(=O)n1Cl`, for which the outcome was inactive. Consider `CCOP(=O)(OCC)Oc1nc(Cl)c(Cl)cc1Cl`, for which the AC50 is 60.2 µM (active).

As for `Cc1cnc(C2=NC(C)(C(C)C)C(=O)N2)c(C(=O)O)c1` (stereo not given), the compound was classed as inactive. In the case of `O=C(O)c1c(Cl)ccc2cc(Cl)cnc12`, the outcome was inactive. For the compound `Cc1cc(C)nc(Nc2ccccc2)n1`, the outcome was inactive.

Turning to `Nc1c(Cl)c(Cl)nc(C(=O)O)c1Cl`, the call was inactive. Consider `OC(c1ccc(Cl)cc1)(c1ccc(Cl)cc1)C(Cl)(Cl)Cl`, for which the AC50 is 34.8 µM (active). On to `CCCCC(O)(Cn1cncn1)c1ccc(Cl)cc1Cl` (stereo not given), for which the AC50 is 85.7 µM (active).

On to `Nc1c(Cl)c(F)nc(OCC(=O)O)c1Cl`, for which the compound was classed as inactive. In the case of `CC1(C)C(C(=O)OC(C#N)c2cccc(Oc3ccccc3)c2)C1(C)C` (stereo not given), the outcome was inactive.

In the case of `CCOc1cc(C(C)(C)C)ccc1C1COC(c2c(F)cccc2F)=N1` (stereo not given), the compound was classed as inactive. Consider `N#Cc1c[nH]cc1-c1cccc2c1OC(F)(F)O2`, for which the AC50 was 1.51 µM (active). As to `CCNC(=O)NC(=O)C(C#N)=NOC`, the call was inactive.

In the case of `COP(=O)(OC)O/C(C)=C/C(=O)N(C)C`, the compound was called inactive. `CCOc1nc(F)cc2nc(S(=O)(=O)Nc3c(Cl)cccc3Cl)nn12`: the compound was classed as inactive.

On to `CNC(=O)N(C)c1nnc(C(C)(C)C)s1`, for which the outcome was inactive.

In the case of `CC(C)N1C(=O)c2ccccc2NS1(=O)=O`, the result was inactive.

`Cc1ccc(N=CN(C)C=Nc2ccc(C)cc2C)c(C)c1`: the compound was called inactive.

As to `CS(=O)(=O)c1cc(C(F)(F)F)ccc1C(=O)c1cnoc1C1CC1`, the compound was called inactive. Turning to `C=C(C)CN(CC)c1c([N+](=O)[O-])cc(C(F)(F)F)cc1[N+](=O)[O-]`, the result was inactive. With `COc1ccc(-c2ccccc2)cc1NNC(=O)OC(C)C`, the call was inactive. On to `CN=C=S`, for which the compound was called inactive.

`O=P(O)(O)CCCl`: the outcome was inactive. For the compound `C=CCOC(=O)C(C)(C)OC(=O)c1cc(-n2c(=O)cc(C(F)(F)F)n(C)c2=O)ccc1Cl`, the result was inactive. Same read-out and setting: next, `CC(C)C1(C)N=C(c2ncccc2C(=O)O)NC1=O` (stereo not given): “inactive”; `CC(C)=CC1C(C(=O)OCc2coc(Cc3ccccc3)c2)C1(C)C` (stereo not given): “inactive”; `COCC(C)N(C(=O)CCl)c1c(C)csc1C` (stereo not given): “inactive”. Turning to `Cn1c(-c2ccccc2)cc(-c2ccccc2)[n+]1C`, the AC50 is 11.7 µM (active). Consider `CSC(=O)c1c(C(F)F)nc(C(F)(F)F)c(C(=O)SC)c1CC(C)C`, for which the compound was classed as inactive.

For `Clc1cccc(C(Cl)(Cl)Cl)n1`, the compound was called inactive. Still for that read-out and setting: next, `COc1cc(OC)nc(NC(=O)NS(=O)(=O)c2ncccc2OCC(F)(F)F)n1`: “inactive”.

On to `COC(=O)NS(=O)(=O)c1ccc(N)cc1`, for which the call was inactive. Turning to `COC(=O)c1c(C(F)F)nc(C(F)(F)F)c(C2=NCCS2)c1CC(C)C`, the compound was classed as inactive.

Read-out in a further test: Cyclin D2 (CCND2), CCND2 (gene 894)
Briefly: LTEA_HepaRG_CCND2: Life Technologies and Expression Analysis (LTEA) Assay for Cyclin D2 (CCND2) using HepaRG (AID 2283449).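 Further: CCND2 transcript measured by TaqMan qRT-PCR and normalised to three housekeeping genes.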 As to conditions: mRNA level, 48 h; actives raise or lower the signal. The gist of the method:
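Chemicals in 0.5% DMSO, eight half-log concentrations from 100 uM top, were applied in duplicate for 48 h to human HepaRG cells in serum-free induction medium. CCND2 mRNA by TaqMan qRT-PCR, normalised to ACTB/GAPDH/POLR2A; bidirectional fit versus DMSO.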
On to `CO/N=C(/C1=NOCCO1)c1ccccc1Oc1ncnc(Oc2ccccc2Cl)c1F`, for which the call was inactive. As for `CCCCOCN(C(=O)CCl)c1c(CC)cccc1CC`, the outcome was inactive. In the case of `CS(=O)(=O)c1ccc(C(=O)C2C(=O)CCCC2=O)c([N+](=O)[O-])c1`, the compound was called inactive. As to `O=c1n(Cl)c(=O)n(Cl)c(=O)n1Cl`, the result was inactive.

Take `CCOP(=O)(OCC)Oc1nc(Cl)c(Cl)cc1Cl`: the outcome was inactive. The same measure, in the same setting: the same measure for `Cc1cnc(C2=NC(C)(C(C)C)C(=O)N2)c(C(=O)O)c1` (stereo not given): “inactive”. As to `O=C(O)c1c(Cl)ccc2cc(Cl)cnc12`, the call was inactive. As for `Nc1c(Cl)c(Cl)nc(C(=O)O)c1Cl`, the outcome was inactive. Take `CCCCC(O)(Cn1cncn1)c1ccc(Cl)cc1Cl` (stereo not given): the result was inactive. On the same count and under the same terms, next, `Nc1c(Cl)c(F)nc(OCC(=O)O)c1Cl`: “inactive”. For `CC1(C)C(C(=O)OC(C#N)c2cccc(Oc3ccccc3)c2)C1(C)C` (stereo not given), the result was inactive.

For the compound `CCOc1cc(C(C)(C)C)ccc1C1COC(c2c(F)cccc2F)=N1` (stereo not given), the result was inactive. Still for that read-out and setting: next, `N#Cc1c[nH]cc1-c1cccc2c1OC(F)(F)O2`: “inactive”.

Turning to `CCNC(=O)NC(=O)C(C#N)=NOC`, the call was inactive.

Consider `COP(=O)(OC)O/C(C)=C/C(=O)N(C)C`, for which the outcome was inactive. For `CCOc1nc(F)cc2nc(S(=O)(=O)Nc3c(Cl)cccc3Cl)nn12`, the call was inactive. Consider `CC(C)N1C(=O)c2ccccc2NS1(=O)=O`, for which the outcome was inactive. For `CS(=O)(=O)c1cc(C(F)(F)F)ccc1C(=O)c1cnoc1C1CC1`, the compound was classed as inactive. Same read-out and setting: next, `C=C(C)CN(CC)c1c([N+](=O)[O-])cc(C(F)(F)F)cc1[N+](=O)[O-]`: “inactive”.

With `COc1ccc(-c2ccccc2)cc1NNC(=O)OC(C)C`, the call was inactive. The same measure, in the same setting: the same measure for `CN=C=S`: “inactive”; for `C=CCOC(=O)C(C)(C)OC(=O)c1cc(-n2c(=O)cc(C(F)(F)F)n(C)c2=O)ccc1Cl`: “inactive”. Still for that read-out and setting: the same measure for `CC(C)=CC1C(C(=O)OCc2coc(Cc3ccccc3)c2)C1(C)C` (stereo not given): “inactive”.

As for `Cn1c(-c2ccccc2)cc(-c2ccccc2)[n+]1C`, the outcome was inactive. Consider `CSC(=O)c1c(C(F)F)nc(C(F)(F)F)c(C(=O)SC)c1CC(C)C`, for which the result was inactive.

In the case of `Clc1cccc(C(Cl)(Cl)Cl)n1`, the result was inactive. Regarding `COc1cc(OC)nc(NC(=O)NS(=O)(=O)c2ncccc2OCC(F)(F)F)n1`, the AC50 is 223 nM (active).

Take `COC(=O)NS(=O)(=O)c1ccc(N)cc1`: the call was inactive. As to `COC(=O)c1c(C(F)F)nc(C(F)(F)F)c(C2=NCCS2)c1CC(C)C`, the outcome was inactive.
